# Experimental data as given in PubChem BioAssay (NCATS).
# Records with an inconclusive call do not appear. A call without a number means that no potency is given here. Active and inactive are the calls of the source. The call rests on the fitted dose curve; in most records, active means well fitted inhibition curve with a large enough effect; inconclusive means small, poorly fitted or top-dose-only effect; inactive means flat fitted curve, though single readings scatter.
# Experiment: P-glycoprotein substrates identified in KB-8-5-11 adenocarcinoma cell line, qHTS therapeutic library screen (AID 1346987); further: nearly all actives have a fitted effect of over 65% in size
# Details: KB-8-5-11 (P-gp overexpressing) viability, CellTiter-Glo, 72 h; series mostly up to 44.5 µM
# Summary of the method: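 Steps: plate 500 KB-8-5-11 cells/well in DMEM + 10% FCS (colchicine removed); pin compounds in dose-response; incubate 72 h, 37 degree C, 5% CO2; add CellTiter-Glo, 5 min; read luminescence.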
# Potency means the concentration at half of the fitted maximal effect.
row,Compound,Potency
1,CC1C(=O)CC2C3CCC(C(=O)O)C12CC3(C)CO (stereo not drawn),inactive
2,OCC1OC(Oc2cc(O)cc(/C=C/c3ccc(O)cc3)c2)C(O)C(O)C1O (stereo not drawn),inactive
3,c1cc(OCCCN2CCCCC2)ccc1CN1CCCCC1,inactive
4,Cc1cccc(C)c1-n1c(=O)c2cnc(Nc3ccc(N4CCN(C)CC4)cc3)nc2n2c3ccccc3nc12,920 nM (active)
5,Cc1noc(-c2ccc(-c3ccc(CC(=O)O)cc3)cc2)c1NC(=O)O[C@H](C)c1ccccc1,inactive
6,C=C[C@@](C)(O)CC/C=C(\C)C(=O)O[C@@H]1[C@@H]2O[C@]2(C)[C@H]2[C@H](O[C@@H]3O[C@H](CO)[C@@H](O)[C@H](O)[C@H]3O)OC=C[C@@]12O,inactive
7,O=C(O)c1ccccc1NC(=O)N1CCC(c2ccccc2C(F)(F)F)CC1,inactive
8,COc1c2ccoc2cc2oc(CO[C@@H]3O[C@H](CO)[C@@H](O)[C@H](O)[C@H]3O)cc(=O)c12,inactive
